Results as given in PubChem BioAssay (NCATS).
Several values for one entry are separate records, joined by “and”; a condition that tells them apart may be missing. Equal values may be shown once. Results filed as inconclusive are left out. Activity calls are given as the source filed them. Unless noted, calls come from the whole dose curve; as a rule, active = well fitted curve in the direction sought with a large enough effect; inconclusive = small, poorly fitted or top-dose-only effect, or another doubt; inactive = no such curve, though single readings can be large; an effect the other way counts as inactive or inconclusive.

Columns and labels:
[1] = Cell Viability - Hek293 (AID 427;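 active = compounds whose dose-response curve shows a full or clear partial loss of cell viability, called from curve shape rather than a numeric limit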;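 note: potency is the fitted concentration of half-maximal effect; cells exposed to compound for 40 hours at 37 °C before reading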); settings: qHTS
How it was run: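 qHTS, human embryonic kidney (adenovirus-transformed) cells; 40 hr cpd, 37 °C; CellTiter-Glo ATP luminescence. Norm: DMSO = 0, 100 uM tamoxifen = 100% inhibition. Hill-fit AC50.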

[2] = Cell Viability - SK-N-SH (AID 435; calls by dose curve;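 note: potency is the fitted concentration of half-maximal effect; compound exposure lasted 40 h at 37 °C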); settings: SK-N-SH neuroblastoma cell viability qHTS
How it was run: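 Human neuroblastoma line, 40 h exposure at 37 °C, ATP quantified via luciferase luminescence; DMSO and 100 uM tamoxifen define 0 and 100% inhibition for AC50 fitting.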

[3] = Cell Viability - Renal Proximal Tubule (AID 545); settings: renal proximal tubule cells viability, primary cells of rat origin; activity change, negative = cytotoxicity: at 91.7 µM (top of the series); note: nearly all actives have a fitted effect of over 40% in size; note: potency is the fitted concentration of half-maximal effect;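 for activity change, negative = cytotoxicity: 0% = DMSO only and -100% = 100 µM tamoxifen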
How it was run: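 In this qHTS format, normal rat kidney-derived proximal tubule cells in complete culture medium receive compound titrations, then sit 40 hours at 37 °C before luciferase-based ATP quantitation; potency is reported as AC50 from concentration-response curves.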

[4] = MultiTox-Fluor Cytotoxicity Assay - LYMP1-002 - Dead Cells (AID 960); settings: LYMP1-002 lymphoblastoid cells, dead-cell protease fluorescence; series mostly up to 46.1 µM; note: nearly all actives have a fitted effect of over 60% in size; note: potency is the fitted concentration of half-maximal effect
How it was run: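 Readout: fluorescence at 485/520 from cell-impermeant bis-AAF-R110 cleaved by proteases leaking from damaged cells. LYMP1-002 lymphoblastoid line, 16 hr compound treatment at 37 C, concentration-response in qHTS format; Hill-equation AC50 values.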

[5] = Cell Viability - LYMP2-005 (AID 967); settings: LYMP2-005 lymphoblastoid cell viability; series mostly up to 92.2 µM; note: potency is the fitted concentration of half-maximal effect
How it was run: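 Luciferase-based ATP quantitation served as the viability measure in human lymphoblastoid LYMP2-005 cells exposed to test compounds for 24 h at 37 C in complete culture medium. Potency (AC50) was obtained by fitting concentration-response curves with the Hill equation.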

[6] = Cell Viability - LYMP2-006 (AID 978); settings: LYMP2-006 lymphoblastoid cell viability, qHTS; series mostly up to 92.2 µM; note: nearly all actives have a fitted effect of over 60% in size; note: potency is the fitted concentration of half-maximal effect; for activity change, negative = cytotoxicity: % is set by controls: 0 for no effect and ±100 for the full control effect
How it was run: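 In this cytotoxicity screen, the human lymphoblastoid line grew in complete medium with test compounds for 24 hr at 37 C. Cellular ATP served as the viability signal.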

[7] = target: Glucocorticoid receptor (Homo sapiens) (UniProt P04150); experiment: qHTS assay for small molecule agonists of glucocorticoid receptor signaling (AID 588532; active = well fitted curve in the direction sought with a large enough effect in the signal ratio, with a control signal flat; the % refers to the signal ratio;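 note: 100% = dexamethasone at 0.1 µM and 0% = DMSO only wells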); settings: HeLa MMTV-bla, beta-lactamase ratio, agonist, 18 h; stronger effect = higher value; percent of dexamethasone control, DMSO zero
How it was run: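 Quantitative HTS using CellSensor MMTV-bla HeLa cells in charcoal/dextran-treated serum; compounds tested up to 92 uM. After 18 h at 37 C, CCF4 dye reported reporter induction.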

[8] = target: Thyroid hormone receptor beta (Homo sapiens) (UniProt P10828); experiment: qHTS assay for small molecule agonists of thyroid hormone receptor beta signaling (AID 588545; calls by dose curve;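 note: 0% = DMSO only and 100% = 10 nM T3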); settings: TR-UAS-bla GripTite HEK 293, beta-lactamase ratio, agonist mode, 18 h; series mostly up to 76.7 µM
How it was run: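 Compounds were tested as agonists in TR-UAS-bla-GripTite HEK 293 cells. After 18 hrs at 37 C, CCF4 substrate was added and fluorescence read after 2 hrs at room temperature.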

[9] = target: Thyroid hormone receptor beta (Homo sapiens) (UniProt P10828); experiment: qHTS assay for small molecule antagonists of thyroid hormone receptor beta signaling (AID 588547; active = well fitted inhibition curve with a large enough effect in the signal ratio, with a control signal flat, not every such curve was filed as active; the % refers to the signal ratio;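 note: cells stimulated with 0.4 nM T3 agonist during compound exposure; % is set by controls: 0 for no effect and ±100 for the full control effect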); settings: TR-UAS-bla HEK293, beta-lactamase ratio, antagonist mode, 18 h
How it was run: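 Inhibition of T3-driven (0.4nM final) beta-lactamase reporter activity was measured over 0.59 nM to 92 uM compound after 18 h at 37 C. The cells were GripTite HEK293 TR-UAS-bla in charcoal/dextran-stripped serum, with CCF4 ratio read-out and IC50 from Hill fits.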

[10] = target: Voltage-gated inwardly rectifying potassium channel KCNH2 (Homo sapiens) (UniProt Q12809); experiment: qHTS Assay for Small Molecule Inhibitors of the Human hERG Channel Activity (AID 588834); settings: U2OS BacMam hERG, FluxOR thallium flux fluorescence; series mostly up to 92.2 µM;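 note: top concentration of the series differs between compounds; % is set by controls: 0 for no effect and ±100 for the full control effect; lower thallium flux fluorescence means stronger hERG block; nearly all actives have a fitted effect of over 50% in size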
How it was run: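 Homogeneous FluxOR thallium flux assay using hERG-expressing U2OS cells (BacMam). Compound treatment about 10 minutes preceded stimulation; reduced fluorescence taken as channel block.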

[11] = qHTS assay for small molecule disruptors of the mitochondrial membrane potential - 1 hr assay (AID 651754; calls by dose curve; note: % is set by controls: 0 for no effect and ±100 for the full control effect; nearly all actives have a fitted effect of over 35% in size); settings: series mostly up to 92.2 µM
How it was run: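 Read-out: dye fluorescence at 490 nm ex/535 nm em (monomers) and 540 nm ex/590 nm em (aggregates) in HepG2 cells. Compound exposure 1 hr at 37C, followed by 30 min dye loading.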

[12] = qHTS assay for small molecule disruptors of the mitochondrial membrane potential - 5 hr assay (AID 651755; calls by dose curve; note: % is set by controls: 0 for no effect and ±100 for the full control effect; nearly all actives have a fitted effect of over 40% in size); settings: JC-1-type ratio dye; series mostly up to 92.2 µM
How it was run: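 Membrane-potential dye readout: red aggregate (540 ex/590 em) versus green monomer (490 ex/535 em) fluorescence after 30 min dye loading, following 5 hr compound exposure at 37C of overnight-plated HepG2 cells.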

[13] = MultiTox-Fluor Cytotoxicity Assay - LYMP1-001 - Live Cells (AID 947); settings: LYMP1-001 lymphoblastoid cells, live-cell protease fluorescence viability; series mostly up to 92.2 µM; note: potency is the fitted concentration of half-maximal effect;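 for activity change, negative = cytotoxicity: 0% = DMSO only and full inhibition = tetraoctylammonium bromide control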
[14] = Cell Viability - LYMP2-009 (AID 968); settings: LYMP2-009 lymphoblastoid cell viability; series mostly up to 92.2 µM; note: nearly all actives have a fitted effect of over 55% in size; note: potency is the fitted concentration of half-maximal effect
[15] = Cell Viability - LYMP2-015 (AID 971); settings: LYMP2-015 lymphoblastoid cell viability; series mostly up to 92.2 µM; note: nearly all actives have a fitted effect of over 55% in size; note: potency is the fitted concentration of half-maximal effect
How it was run: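 qHTS cytotoxicity: 2500 cells/well, 5 hr 37 C, compound 24 hr 37 C, CellTiter-Glo 30 min RT, luminescence. Loss of ATP = toxicity; AC50 via standard Hill fit.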

[16] = Cell Viability - LYMP2-019 (AID 973); settings: LYMP2-019 lymphoblastoid cell line viability; series mostly up to 92.2 µM; note: nearly all actives have a fitted effect of over 55% in size; note: potency is the fitted concentration of half-maximal effect;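 for activity change, negative = cytotoxicity: 0% = DMSO alone and full effect = 92 µM tetraoctylammonium bromide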
How it was run: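 qHTS, 1536-well; 2500 cells/well; 5 hr pre-incubation, 24 hr compound exposure, 37 C; CellTiter-Glo added, 30 min RT; luminescence read; AC50 via standard Hill equation.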

[17] = Cell Viability - LYMP2-010 (AID 981); settings: LYMP2-010 lymphoblastoid cell viability, qHTS; series mostly up to 92.2 µM; note: nearly all actives have a fitted effect of over 55% in size; note: potency is the fitted concentration of half-maximal effect
How it was run: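 qHTS cytotoxicity, 1536-well: 2500 cells/well, 5 hr settle, 24 hr compound at 37 C, CellTiter-Glo 30 min RT, luminescence read. Decrease in ATP = toxicity; AC50 via standard Hill equation. Positive control tetraoctylammonium bromide.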

[18] = qHTS assay for small molecule agonists of retinoid X receptor alpha signaling (AID 588544); settings: HEK293T RXRa-UAS-bla, beta-lactamase reporter, 18 h; 530 nm emission
[19] = target: Nuclear receptor subfamily 1 group I member 2 (Rattus norvegicus) (UniProt Q9R1A7); experiment: qHTS assay for small molecule activators of the rat pregnane X receptor (rPXR) signaling pathway (AID 651751; call rule not given here; note: 0% is about no effect); settings: rPXR reporter cells, luciferase (One-Glo), 24 h
[20] = qHTS assay for small molecule antagonists of the retinoid-related orphan receptor gamma (ROR-gamma) signaling pathway - cell viability counter screen (AID 720652; active = well fitted curve in the direction sought with a large enough effect in the repeat runs; an effect the other way counts as inactive or inconclusive;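 note: compound exposure lasted 16 hr before ATP read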; note: potency is the fitted concentration of half-maximal effect;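 for activity change, negative = cytotoxicity: CHO reporter cells with doxycycline-induced ROR-gamma expression; % is set by controls: 0 for no effect and ±100 for the full control effect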); settings: RORgamma reporter cell line viability counter screen; series mostly up to 92.2 µM
How it was run: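 CHO RORE-LUC/TET-ROR line, 1,000 cells/well, 37 C 5% CO2 5 hr; cpd or DMSO + doxycycline induction, 16 hr. CellTiter-Glo, 30 min RT, luminescence = ATP content.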

Sequence of Thyroid hormone receptor beta (Homo sapiens) (P10828 whole entry, looked up): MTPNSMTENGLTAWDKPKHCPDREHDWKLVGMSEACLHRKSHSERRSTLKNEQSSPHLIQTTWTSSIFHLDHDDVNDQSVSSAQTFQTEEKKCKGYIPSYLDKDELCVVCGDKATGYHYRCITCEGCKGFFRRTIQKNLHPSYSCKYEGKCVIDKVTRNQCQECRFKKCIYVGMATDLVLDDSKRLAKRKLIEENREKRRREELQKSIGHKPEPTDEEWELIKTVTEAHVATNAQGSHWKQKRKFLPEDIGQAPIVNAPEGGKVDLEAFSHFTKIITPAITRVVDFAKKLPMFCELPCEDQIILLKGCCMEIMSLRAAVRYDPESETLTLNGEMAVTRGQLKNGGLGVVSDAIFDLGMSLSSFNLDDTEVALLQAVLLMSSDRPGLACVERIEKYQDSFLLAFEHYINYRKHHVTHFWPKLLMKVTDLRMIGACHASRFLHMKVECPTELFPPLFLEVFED
Sequence of Glucocorticoid receptor (Homo sapiens) (P04150 whole entry, looked up): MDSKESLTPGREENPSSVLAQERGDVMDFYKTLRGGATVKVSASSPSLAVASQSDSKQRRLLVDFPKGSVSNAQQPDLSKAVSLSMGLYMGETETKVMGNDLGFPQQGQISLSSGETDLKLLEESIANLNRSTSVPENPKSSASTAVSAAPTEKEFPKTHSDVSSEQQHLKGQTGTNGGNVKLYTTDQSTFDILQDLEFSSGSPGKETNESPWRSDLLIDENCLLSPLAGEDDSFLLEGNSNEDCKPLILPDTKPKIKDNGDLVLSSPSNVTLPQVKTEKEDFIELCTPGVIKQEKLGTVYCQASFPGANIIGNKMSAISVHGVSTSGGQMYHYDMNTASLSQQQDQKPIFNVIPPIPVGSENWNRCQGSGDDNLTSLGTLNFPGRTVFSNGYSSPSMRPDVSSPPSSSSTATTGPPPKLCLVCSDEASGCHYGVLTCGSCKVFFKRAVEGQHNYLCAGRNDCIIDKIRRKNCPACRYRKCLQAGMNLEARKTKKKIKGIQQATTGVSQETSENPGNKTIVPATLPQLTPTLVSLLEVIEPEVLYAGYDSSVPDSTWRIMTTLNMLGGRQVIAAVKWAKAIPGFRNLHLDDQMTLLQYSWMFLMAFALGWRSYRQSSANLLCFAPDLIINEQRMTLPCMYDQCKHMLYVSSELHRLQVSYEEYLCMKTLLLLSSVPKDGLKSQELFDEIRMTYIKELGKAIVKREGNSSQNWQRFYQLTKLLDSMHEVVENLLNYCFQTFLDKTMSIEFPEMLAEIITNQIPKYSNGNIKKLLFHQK
Sequence of Voltage-gated inwardly rectifying potassium channel KCNH2 (Homo sapiens) (Q12809 whole entry, looked up): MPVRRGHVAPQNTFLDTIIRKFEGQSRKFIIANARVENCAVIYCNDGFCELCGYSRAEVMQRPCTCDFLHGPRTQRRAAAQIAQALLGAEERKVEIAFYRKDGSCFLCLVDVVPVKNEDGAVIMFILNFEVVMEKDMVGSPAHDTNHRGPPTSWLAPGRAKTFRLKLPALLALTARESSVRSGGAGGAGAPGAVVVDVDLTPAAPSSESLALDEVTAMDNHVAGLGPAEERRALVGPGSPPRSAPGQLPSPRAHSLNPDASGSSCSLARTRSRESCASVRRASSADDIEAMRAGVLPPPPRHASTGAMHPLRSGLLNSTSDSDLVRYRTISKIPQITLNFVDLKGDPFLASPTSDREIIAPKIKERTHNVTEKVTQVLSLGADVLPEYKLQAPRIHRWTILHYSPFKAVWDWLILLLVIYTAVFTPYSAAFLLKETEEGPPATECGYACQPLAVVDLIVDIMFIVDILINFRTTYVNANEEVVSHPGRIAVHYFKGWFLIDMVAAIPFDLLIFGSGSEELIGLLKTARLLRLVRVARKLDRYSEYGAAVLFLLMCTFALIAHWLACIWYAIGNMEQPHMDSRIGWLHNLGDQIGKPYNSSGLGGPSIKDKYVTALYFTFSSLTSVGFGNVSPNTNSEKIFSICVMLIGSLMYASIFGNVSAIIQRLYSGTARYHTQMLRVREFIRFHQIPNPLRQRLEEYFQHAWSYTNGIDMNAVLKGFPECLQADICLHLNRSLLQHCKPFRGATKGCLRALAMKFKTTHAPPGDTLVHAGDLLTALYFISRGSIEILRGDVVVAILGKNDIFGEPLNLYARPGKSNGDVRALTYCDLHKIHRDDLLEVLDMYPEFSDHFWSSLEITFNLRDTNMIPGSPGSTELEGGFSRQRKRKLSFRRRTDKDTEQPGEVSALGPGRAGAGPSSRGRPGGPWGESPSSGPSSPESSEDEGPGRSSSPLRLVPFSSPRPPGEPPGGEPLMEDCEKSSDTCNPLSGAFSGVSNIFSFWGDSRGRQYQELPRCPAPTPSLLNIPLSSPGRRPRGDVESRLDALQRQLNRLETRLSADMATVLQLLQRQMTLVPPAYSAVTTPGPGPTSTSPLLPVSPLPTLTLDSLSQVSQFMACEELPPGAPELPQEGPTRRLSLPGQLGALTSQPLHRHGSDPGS
Sequence of Nuclear receptor subfamily 1 group I member 2 (Rattus norvegicus) (Q9R1A7 whole entry, looked up): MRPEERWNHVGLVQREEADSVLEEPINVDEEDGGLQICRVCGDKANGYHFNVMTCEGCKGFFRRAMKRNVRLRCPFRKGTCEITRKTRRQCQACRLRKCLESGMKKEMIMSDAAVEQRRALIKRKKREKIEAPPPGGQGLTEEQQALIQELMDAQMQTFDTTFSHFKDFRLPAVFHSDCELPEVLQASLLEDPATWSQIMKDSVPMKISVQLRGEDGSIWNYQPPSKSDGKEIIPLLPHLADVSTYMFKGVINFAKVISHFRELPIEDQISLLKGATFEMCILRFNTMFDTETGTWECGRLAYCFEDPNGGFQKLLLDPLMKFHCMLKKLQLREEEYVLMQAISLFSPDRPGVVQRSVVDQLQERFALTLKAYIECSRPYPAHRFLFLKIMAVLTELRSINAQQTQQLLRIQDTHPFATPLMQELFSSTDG

Clc1nc2ccccc2nc1Cl
inactive: Potency [1] > 92 µM | Potency [2] > 92 µM | Potency [3] | Potency [4] | Potency [5] | Potency [6] | activation [7] 3.19% | Potency [8] | activity change % (negative = inhibition) [9] -2.15% | Potency [10] | Potency [11] | Potency [12]

C=CC(=O)CC
-11.5%: max response [18]
inactive: Potency [1] > 92 µM | Potency [2] > 92 µM | Potency [3] | Potency [13] | Potency [4] | Potency [5] | Potency [14] | Potency [15] | Potency [16] | Potency [6] | Potency [17] | Potency [8] | activity change % (negative = inhibition) [9] 9.8% | Potency [10] | Potency [11] | Potency [12] | max response [19] 9.91%

Cc1c(N)cccc1Cl
inactive: Potency [1] > 92 µM | Potency [2] > 92 µM | Potency [3] | Potency [13] | Potency [4] | Potency [5] | Potency [14] | Potency [15] | Potency [16] | Potency [6] | Potency [17] | activation [7] -4.07% | Potency [8] | activity change % (negative = inhibition) [9] 0.909% | Potency [10] | Potency [11] | Potency [12] | Potency [20] | max response [19] 7.66%
8.41%: max response [18]

c1ccc(COCc2ccccc2)cc1
-5.39%: max response [18]
inactive: Potency [1] > 92 µM | Potency [2] > 92 µM | Potency [3] | Potency [13] | Potency [4] | Potency [5] | Potency [14] | Potency [15] | Potency [16] | Potency [6] | Potency [17] | Potency [8] | activity change % (negative = inhibition) [9] -18.1% | Potency [10] | Potency [11] | Potency [12] | Potency [20] | max response [19] 4.39%

Nc1ccc(-c2ccc(N)c(O)c2)cc1O
inactive: Potency [2] > 92 µM | Potency [3] | Potency [13] | Potency [4] | Potency [6] | activation [7] 0.0418% | activity change % (negative = inhibition) [9] -12.5% | Potency [10] | Potency [11] | Potency [20] | max response [19] -1.46%

C=CC(=O)OCCCCCCOC(=O)C=C
active: Potency [2] 50.2 µM | Potency [13] 39.8 µM | Potency [4] 31.6 µM | Potency [5] 39.8 µM | Potency [14] 39.8 µM | Potency [15] 39.8 µM | Potency [16] 50.1 µM | Potency [6] 50.1 µM | Potency [17] 39.8 µM
3.42%: max response [18]
inactive: activation [7] -0.42% and -1.5% | Potency [8] | activity change % (negative = inhibition) [9] -7.08% | Potency [10] | Potency [11] | Potency [12] | max response [19] -2.77% and -1.84%

O=Nc1ccc(Nc2ccccc2)cc1
inactive: Potency [8] | Potency [10] | Potency [11] | Potency [12]
active: Potency [1] 30.8 µM | Potency [2] 11.5 µM

Cc1c(C(=O)O)c(O)cc2c1C(=O)c1c(O)c([C@H]3O[C@H](CO)[C@@H](O)[C@H](O)[C@H]3O)c(O)c(O)c1C2=O
active: Potency [2] 38.2 µM | Potency [3] 31.6 µM
-6.4%: max response [18]
inactive: Potency [13] | Potency [4] | activation [7] -7.96% | Potency [8] | Potency [11] | Potency [12] | max response [19] -9.27%

Oc1cc2c(cc1O)[C@H]1c3ccc(O)c(O)c3OC[C@@]1(O)C2
active: Potency [13] 50.1 µM | Potency [14] 39.8 µM | Potency [15] 25.1 µM | Potency [16] 39.8 µM | Potency [6] 39.8 µM | Potency [17] 39.8 µM
5.74%: max response [18]
inactive: Potency [4] | activation [7] 0.204% | Potency [8] | activity change % (negative = inhibition) [9] -14.1% | Potency [11] | Potency [12] | Potency [20] | max response [19] -8.86%

C/C=C/C=C/C=O
-9.87%: max response [18]
active: Potency [5] 39.8 µM | Potency [14] 39.8 µM | Potency [15] 39.8 µM | Potency [16] 39.8 µM | Potency [6] 39.8 µM | Potency [17] 31.6 µM | Potency [20] 29.8 µM
inactive: Potency [13] | Potency [4] | activation [7] -0.282% | Potency [8] | Potency [10] | Potency [11] | Potency [12] | max response [19] -0.0021%

O=C(OCC1CO1)C1CCCCC1C(=O)OCC1CO1 (stereo not given)
active: Potency [17] 50.1 µM
inactive: Potency [3] | Potency [13] | activation [7] 2.8% | activity change % (negative = inhibition) [9] -2.36% | Potency [10] | Potency [11] | Potency [12] | Potency [20] | max response [19] 1.33%

Cc1cc(=O)oc2cc(O)cc(O)c12
inactive: Potency [1] > 92 µM | Potency [2] > 92 µM | Potency [3] | Potency [13] | Potency [4] | Potency [5] | Potency [14] | Potency [15] | Potency [16] | Potency [6] | Potency [17] | activation [7] 9.06% | Potency [8] | Potency [10] | Potency [20] | max response [19] -2.67%

C/C=C1/C(=O)C[C@H]2[C@@H]3CCC4=CC(=O)CC[C@]4(C)[C@H]3CC[C@]12C
active: Potency [4] 31.6 µM | Potency [6] 50.1 µM | Potency [17] 39.8 µM
inactive: Potency [5] | Potency [8] | Potency [11] | Potency [12]

O=[N+]([O-])c1cc(N(CCO)CCO)ccc1NCCO
7.09% and -3.73%: max response [18]
inactive: Potency [13] | Potency [4] | Potency [5] | Potency [14] | Potency [15] | Potency [17] | Potency [8] | activity change % (negative = inhibition) [9] 14.2% and 12% | Potency [10] | Potency [11] | Potency [20] | max response [19] -6.76% and -5.03%

CCCCCCCC/C=C\CCCCCCCC(=O)N(CCO)CCO
inactive: Potency [13] | Potency [5] | Potency [14] | Potency [15] | Potency [6] | Potency [17] | Potency [11] | Potency [12] | Potency [20] | max response [19] 3.59%
13.2%: max response [18]
active: Potency [4] 31.6 µM

Oc1cc(Cl)cc(Cl)c1Cl
inactive: Potency [3] | Potency [13] | Potency [4] | Potency [5] | Potency [15] | Potency [16] | Potency [6] | Potency [17] | Potency [8] | Potency [10] | Potency [20] | max response [19] 0.309%
0.211%: max response [18]
